According to PubChem BioAssay (EPA / NIEHS):
Inconclusive results are not listed. Activity calls are given as the source filed them. Rule for the calls, unless noted: active = hit-call score of the fitted dose curve at least 0.9, where 1 is the maximum; inconclusive = response in the unintended direction; inactive = score below 0.9.

How the values were obtained:
[1] = ATG_VDRE_CIS: Attagene CIS-FACTORIAL HepG2 Assay for human Vitamin D Receptor Element (VDRE) (AID 2282968; active = hit-call score of the fitted dose curve at least 0.9, where 1 is the maximum; inactive = score below 0.9); conditions: HepG2 VDRE cis-reporter transcription, actives raise or lower the signal
Procedure, shortened: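 Cell-based multiplexed reporter format in human liver HepG2 cells, 24 h post-dose. Fluorescence from capillary electrophoresis of reporter cDNA gives the signal, with DMSO as negative control and baseline.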

[2] = biological target: Steroid hormone receptor ERR1 (Homo sapiens) (UniProt P11474); test: ATG_ERRa_TRANS: Attagene TRANS-FACTORIAL HepG2 Assay for human Estrogen-Related Receptor alpha (ERRa) (AID 2282971); conditions: HepG2 Attagene TRANS reporter, ERRa transactivation
Procedure, shortened: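 HepG2 cells were transiently transfected with multiple GAL4-UAS reporter units, then dosed with compound for 24 h. Total RNA was reverse-transcribed, reporter cDNA PCR-amplified and fluorescently labelled, and fragments resolved by capillary electrophoresis; induction was compared with DMSO.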

[3] = biological target: X-box-binding protein 1 (Homo sapiens) (UniProt P17861); test: ATG_Xbp1_CIS: Attagene CIS-FACTORIAL HepG2 Assay for human X-box Binding Protein 1 (XBP1) (AID 2282972; active = hit-call score of the fitted dose curve at least 0.9, where 1 is the maximum; inactive = score below 0.9); conditions: HepG2 XBP1 cis-element reporter, Attagene multiplex; actives raise or lower the signal
Procedure, shortened: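 Fluorescence-labelled cDNA fragments from reporter transcripts, separated by capillary electrophoresis, give the signal. Source: HepG2 cells transfected with promoter-driven reporter units, harvested 24 h post-dose. DMSO served as reference for bidirectional curve fitting.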

[4] = ATG_M_19_TRANS: Attagene TRANS-FACTORIAL HepG2 Assay for M19 Transcription Factor (Internal Marker) (AID 2282974); conditions: HepG2 Attagene TRANS-FACTORIAL M19 internal marker reporter
Procedure, shortened: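 Multiplexed TRANS format: HepG2 liver cells bearing transient GAL4-UAS reporter units, chemical treatment 24 h, reporter transcripts quantified by RT-PCR plus capillary electrophoresis. DMSO defines baseline.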

[5] = ATG_GAL4_TRANS: Attagene TRANS-FACTORIAL HepG2 Assay for GAL4 (Internal Marker) (AID 2282976); conditions: HepG2 Attagene TRANS GAL4 internal marker reporter
Procedure, shortened: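 Fluorescence from capillary electrophoresis of labelled RT-PCR products quantifies reporter mRNA induction after 24 h dosing of HepG2 cells carrying transfected GAL4-UAS reporter transcription units. Vehicle DMSO serves as baseline.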

[6] = biological target: Glucocorticoid receptor (Homo sapiens) (UniProt P04150); test: ATG_GR_TRANS: Attagene TRANS-FACTORIAL HepG2 Assay for human Glucocorticoid Receptor (GR) (AID 2282978); conditions: HepG2 Attagene TRANS GR reporter, mRNA transcription;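 note: activators score as hits since higher reporter transcript over DMSO is fitted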
Procedure, shortened: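 Transiently transfected HepG2 cells express chimeric NR-GAL4 proteins acting on GAL4-UAS reporter units. Compounds are applied for 24 h. mRNA induction over DMSO is measured by capillary electrophoresis.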

[7] = biological target: Androgen receptor (Homo sapiens) (UniProt P10275); test: ATG_AR_TRANS: Attagene TRANS-FACTORIAL HepG2 Assay for human Androgen Receptor (AR) (AID 2282973); conditions: HepG2 Attagene TRANS-FACTORIAL AR reporter transcription
Procedure, shortened: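 Transfected HepG2, 24 h treatment, chimeric NR-Gal4 driving GAL4-UAS reporters. mRNA induction by RT-PCR/capillary electrophoresis fluorescence; DMSO as negative control and baseline.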

[8] = biological target: Estrogen receptor (Homo sapiens) (UniProt P03372); test: ATG_ERa_TRANS: Attagene TRANS-FACTORIAL HepG2 Assay for human Estrogen Receptor alpha (ERa) (AID 2282970); conditions: HepG2 Attagene TRANS ERa GAL4 reporter, mRNA
Procedure, shortened: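 Transactivation via ERa-Gal4 chimera in HepG2; 24 hour incubation; reporter mRNA detected by fluorescence RT-PCR and capillary electrophoresis.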

[9] = biological target: Estrogen-related receptor gamma (Homo sapiens) (UniProt P62508); test: ATG_ERRg_TRANS: Attagene TRANS-FACTORIAL HepG2 Assay for human Estrogen-Related Receptor gamma (ERRg) (AID 2282977); conditions: HepG2 Attagene TRANS reporter, ERRg transactivation;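 note: hits increase reporter signal over DMSO so potencies reflect activators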
Procedure, shortened: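 Transient HepG2 transfectants, 24 h compound exposure, GAL4-UAS reporter mRNA by RT-PCR/6-FAM labelling/capillary electrophoresis; positive direction vs DMSO.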

Measured: AC50

Androgen receptor (Homo sapiens), sequence (P10275 whole entry, looked up, the tested form may be a part): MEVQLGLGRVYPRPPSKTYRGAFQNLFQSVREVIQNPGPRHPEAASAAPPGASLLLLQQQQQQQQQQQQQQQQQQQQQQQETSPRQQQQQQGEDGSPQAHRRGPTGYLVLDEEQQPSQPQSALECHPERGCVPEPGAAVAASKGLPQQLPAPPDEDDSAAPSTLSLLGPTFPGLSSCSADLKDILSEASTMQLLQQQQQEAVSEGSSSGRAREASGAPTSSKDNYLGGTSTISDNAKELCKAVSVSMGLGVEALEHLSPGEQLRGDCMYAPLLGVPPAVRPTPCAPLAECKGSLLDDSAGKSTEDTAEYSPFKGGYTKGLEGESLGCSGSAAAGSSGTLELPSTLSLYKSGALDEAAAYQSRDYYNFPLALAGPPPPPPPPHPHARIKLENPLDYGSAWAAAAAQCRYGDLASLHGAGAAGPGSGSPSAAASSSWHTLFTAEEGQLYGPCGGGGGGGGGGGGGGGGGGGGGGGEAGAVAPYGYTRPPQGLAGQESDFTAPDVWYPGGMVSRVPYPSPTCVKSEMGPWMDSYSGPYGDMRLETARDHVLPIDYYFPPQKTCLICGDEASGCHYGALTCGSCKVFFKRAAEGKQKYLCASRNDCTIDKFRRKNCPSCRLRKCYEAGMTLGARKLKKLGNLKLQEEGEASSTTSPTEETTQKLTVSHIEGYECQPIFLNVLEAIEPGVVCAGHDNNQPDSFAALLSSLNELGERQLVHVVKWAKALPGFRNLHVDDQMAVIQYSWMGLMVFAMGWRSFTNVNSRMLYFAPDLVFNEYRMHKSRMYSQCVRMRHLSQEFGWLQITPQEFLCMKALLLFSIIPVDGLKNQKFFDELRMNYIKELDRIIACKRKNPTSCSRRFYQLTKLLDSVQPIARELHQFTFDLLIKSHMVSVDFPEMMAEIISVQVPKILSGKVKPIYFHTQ
Glucocorticoid receptor (Homo sapiens), sequence (P04150 whole entry, looked up, the tested form may be a part): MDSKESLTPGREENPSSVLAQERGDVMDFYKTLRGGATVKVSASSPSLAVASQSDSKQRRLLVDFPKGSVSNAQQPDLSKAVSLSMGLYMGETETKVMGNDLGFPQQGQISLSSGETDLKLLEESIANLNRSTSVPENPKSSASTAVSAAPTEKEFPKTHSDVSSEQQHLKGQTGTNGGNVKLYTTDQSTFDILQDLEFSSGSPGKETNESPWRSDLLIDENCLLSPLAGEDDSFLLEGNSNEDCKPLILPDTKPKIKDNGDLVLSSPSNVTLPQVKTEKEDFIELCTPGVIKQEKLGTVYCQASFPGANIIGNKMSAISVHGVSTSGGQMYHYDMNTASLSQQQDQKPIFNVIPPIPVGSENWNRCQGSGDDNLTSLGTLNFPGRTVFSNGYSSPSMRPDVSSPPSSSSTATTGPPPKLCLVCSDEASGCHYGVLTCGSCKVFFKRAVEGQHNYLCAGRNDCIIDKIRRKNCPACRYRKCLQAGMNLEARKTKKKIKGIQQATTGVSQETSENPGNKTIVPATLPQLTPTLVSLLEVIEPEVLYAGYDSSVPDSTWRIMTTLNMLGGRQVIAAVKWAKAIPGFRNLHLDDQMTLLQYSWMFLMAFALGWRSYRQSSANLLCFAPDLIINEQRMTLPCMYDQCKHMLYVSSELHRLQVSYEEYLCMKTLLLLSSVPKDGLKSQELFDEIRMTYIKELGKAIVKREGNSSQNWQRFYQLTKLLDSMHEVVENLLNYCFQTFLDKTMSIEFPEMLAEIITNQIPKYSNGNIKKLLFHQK
Estrogen-related receptor gamma (Homo sapiens), sequence (P62508 whole entry, looked up, the tested form may be a part): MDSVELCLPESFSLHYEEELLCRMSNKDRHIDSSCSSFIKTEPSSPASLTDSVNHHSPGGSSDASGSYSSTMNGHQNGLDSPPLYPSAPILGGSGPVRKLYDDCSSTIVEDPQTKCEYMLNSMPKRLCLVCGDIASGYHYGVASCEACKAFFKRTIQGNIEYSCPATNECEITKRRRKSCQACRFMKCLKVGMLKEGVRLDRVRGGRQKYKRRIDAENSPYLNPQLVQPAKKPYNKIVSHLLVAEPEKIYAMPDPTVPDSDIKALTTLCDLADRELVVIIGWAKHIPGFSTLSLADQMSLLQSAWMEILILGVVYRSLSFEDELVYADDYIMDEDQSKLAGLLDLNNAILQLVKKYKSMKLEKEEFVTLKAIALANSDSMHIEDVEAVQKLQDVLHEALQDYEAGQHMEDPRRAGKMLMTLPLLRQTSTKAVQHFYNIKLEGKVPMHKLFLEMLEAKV
Steroid hormone receptor ERR1 (Homo sapiens), sequence (P11474 whole entry, looked up, the tested form may be a part): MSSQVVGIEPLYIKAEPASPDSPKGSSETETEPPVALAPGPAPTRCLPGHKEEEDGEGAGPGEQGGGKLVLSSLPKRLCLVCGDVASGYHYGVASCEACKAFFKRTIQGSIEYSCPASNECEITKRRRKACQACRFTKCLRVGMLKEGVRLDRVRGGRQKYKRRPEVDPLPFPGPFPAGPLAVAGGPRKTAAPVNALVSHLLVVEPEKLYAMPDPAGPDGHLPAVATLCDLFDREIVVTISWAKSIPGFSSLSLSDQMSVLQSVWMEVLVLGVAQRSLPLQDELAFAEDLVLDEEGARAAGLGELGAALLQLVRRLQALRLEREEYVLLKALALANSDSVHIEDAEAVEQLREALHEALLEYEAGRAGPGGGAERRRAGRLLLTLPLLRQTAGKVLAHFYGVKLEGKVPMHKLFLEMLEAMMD
X-box-binding protein 1 (Homo sapiens), sequence (P17861 whole entry, looked up, the tested form may be a part): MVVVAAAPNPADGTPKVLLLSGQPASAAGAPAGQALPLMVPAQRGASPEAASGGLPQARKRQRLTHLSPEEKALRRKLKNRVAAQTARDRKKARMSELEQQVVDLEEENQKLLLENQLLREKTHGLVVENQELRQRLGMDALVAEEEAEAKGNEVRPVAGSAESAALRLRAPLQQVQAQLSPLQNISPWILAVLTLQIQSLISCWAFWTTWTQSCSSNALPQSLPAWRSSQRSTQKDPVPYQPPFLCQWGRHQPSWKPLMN
Estrogen receptor (Homo sapiens), sequence (P03372 whole entry, looked up, the tested form may be a part): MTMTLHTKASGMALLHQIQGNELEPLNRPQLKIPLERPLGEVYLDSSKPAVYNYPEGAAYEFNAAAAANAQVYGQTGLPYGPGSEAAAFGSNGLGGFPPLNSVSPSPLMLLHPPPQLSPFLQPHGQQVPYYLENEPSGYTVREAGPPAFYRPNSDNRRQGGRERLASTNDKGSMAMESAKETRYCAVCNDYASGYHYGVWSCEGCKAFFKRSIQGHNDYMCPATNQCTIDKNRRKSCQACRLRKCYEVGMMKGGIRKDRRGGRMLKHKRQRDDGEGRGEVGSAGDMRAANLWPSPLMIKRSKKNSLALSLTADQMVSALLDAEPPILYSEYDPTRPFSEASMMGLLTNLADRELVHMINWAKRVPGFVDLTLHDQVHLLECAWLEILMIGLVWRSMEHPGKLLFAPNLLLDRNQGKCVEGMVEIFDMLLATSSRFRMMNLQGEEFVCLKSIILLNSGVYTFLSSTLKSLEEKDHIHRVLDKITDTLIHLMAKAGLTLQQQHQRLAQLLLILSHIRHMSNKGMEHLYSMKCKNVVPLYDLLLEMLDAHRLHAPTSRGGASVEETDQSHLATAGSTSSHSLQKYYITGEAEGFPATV

C[C@]12CC[C@@H](O)C[C@@H]1CC[C@@H]1[C@@H]2CC[C@]2(C)C(=O)CC[C@@H]12
inactive: [1] | [2] | [3] | [4] | [5] | [6]

COCCl
inactive: [1] | [2] | [3] | [7] | [4] | [5] | [6]

Brc1c(Br)c(Br)c(Oc2c(Br)c(Br)c(Br)c(Br)c2Br)c(Br)c1Br
inactive: [1] | [2] | [3] | [4] | [5] | [6]

Clc1cnc(Oc2ccc(Oc3ncc(Cl)cc3Cl)cc2)c(Cl)c1
inactive: [3] | [4]
active: [1] 20 µM

CCCCN(CCCC)C(=S)S
inactive: [8] | [9]
active: [1] 24.3 µM

N#Cc1ccccc1Cl
inactive: [1] | [2] | [3]

C=CCOC(F)(C(F)(F)F)C(F)(F)F
inactive: [1] | [2] | [3] | [7] | [5] | [9] | [6]

O=C1C=CC(=O)c2ccccc21
inactive: [1] | [7] | [9] | [6]
active: [8] 11.1 µM

Cc1cc(-c2cc(C)c(N)c(C)c2)cc(C)c1N
inactive: [1] | [8] | [4] | [6]

Clc1cccc(Cl)c1Cl
inactive: [1] | [2] | [9]

Clc1cc(C(Cl)(Cl)Cl)cnc1Cl
inactive: [1] | [2] | [3] | [4] | [9]

CCNc1nc(NCC)nc(SC)n1
inactive: [1] | [8] | [6]

C[CH2][Hg][S]c1ccccc1C(=O)O
inactive: [7] | [9] | [6]
active: [1] 3 µM | [3] 2.7 µM

Brc1ccc(Oc2c(Br)cc(Br)cc2Br)c(Br)c1
inactive: [1] | [2] | [3] | [7] | [4] | [5] | [6]
